Measurements from ChEMBL document CHEMBL1201862, “PubChem BioAssay data set” (2004).
Screen size: about 400,000 compounds; about 2,100 (0.53%) were called active. Not shown: some 14% with an inconclusive outcome. How the calls were made is not given here. Only a selection was taken, and actives are over-represented in it overall.

Molecular target: Ataxin-2 (Homo sapiens) (UniProt Q99700)
Experiment: qHTS for Inhibitors of ATXN expression.
Type: functional

Sequence of Ataxin-2 (Homo sapiens) (Q99700 whole entry): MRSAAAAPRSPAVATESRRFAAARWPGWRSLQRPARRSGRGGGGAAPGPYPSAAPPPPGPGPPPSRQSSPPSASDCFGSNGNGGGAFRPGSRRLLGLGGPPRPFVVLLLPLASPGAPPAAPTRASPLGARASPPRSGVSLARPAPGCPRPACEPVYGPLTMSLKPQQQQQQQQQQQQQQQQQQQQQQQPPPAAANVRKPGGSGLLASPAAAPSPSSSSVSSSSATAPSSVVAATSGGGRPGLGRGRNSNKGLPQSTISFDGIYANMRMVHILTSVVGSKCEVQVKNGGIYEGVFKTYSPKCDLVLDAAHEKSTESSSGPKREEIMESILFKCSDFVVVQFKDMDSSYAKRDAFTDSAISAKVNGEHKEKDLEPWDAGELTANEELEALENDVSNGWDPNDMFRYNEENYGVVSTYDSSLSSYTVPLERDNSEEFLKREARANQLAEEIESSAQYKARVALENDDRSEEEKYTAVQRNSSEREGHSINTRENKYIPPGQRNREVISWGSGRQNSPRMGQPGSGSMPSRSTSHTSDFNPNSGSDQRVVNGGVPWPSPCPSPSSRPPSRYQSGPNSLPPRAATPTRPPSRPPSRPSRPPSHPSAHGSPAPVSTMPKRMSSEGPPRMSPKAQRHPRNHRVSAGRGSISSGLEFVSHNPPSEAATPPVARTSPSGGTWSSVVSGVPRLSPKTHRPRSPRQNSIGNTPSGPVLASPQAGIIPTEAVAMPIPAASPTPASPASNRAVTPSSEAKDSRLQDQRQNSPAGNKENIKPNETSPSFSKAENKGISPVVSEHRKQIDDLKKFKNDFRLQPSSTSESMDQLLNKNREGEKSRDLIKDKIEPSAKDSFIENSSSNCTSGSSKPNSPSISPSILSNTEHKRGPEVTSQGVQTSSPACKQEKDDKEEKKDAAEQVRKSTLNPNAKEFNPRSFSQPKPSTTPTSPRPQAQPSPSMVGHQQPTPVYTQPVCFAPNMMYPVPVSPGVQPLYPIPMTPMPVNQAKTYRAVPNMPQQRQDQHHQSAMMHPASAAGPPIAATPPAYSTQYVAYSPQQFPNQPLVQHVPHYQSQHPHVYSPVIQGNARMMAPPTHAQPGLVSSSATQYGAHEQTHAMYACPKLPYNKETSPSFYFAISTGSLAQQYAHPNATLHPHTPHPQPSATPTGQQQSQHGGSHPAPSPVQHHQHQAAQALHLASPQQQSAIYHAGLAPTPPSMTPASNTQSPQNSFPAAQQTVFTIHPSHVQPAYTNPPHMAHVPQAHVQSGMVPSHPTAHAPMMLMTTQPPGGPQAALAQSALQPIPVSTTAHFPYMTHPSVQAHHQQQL

| SMILES | Potency |
| --- | --- |
| CCOc1ccc(Cl)cc1S(=O)(=O)N1CCC(C(=O)NC2CC2)CC1 | inactive |
| CCOCCCn1c(=N)c(C(=O)NCc2cccnc2)cc2c(=O)n3cc(C)ccc3nc21 | inactive |
| O=C(N/C(=C/c1ccccc1Cl)C(=O)N1CCCC1)c1ccccc1 | inactive |
| N#Cc1ccc(CN2CCN(C(=O)c3cc(Cl)c4c(c3)OCCO4)CC2)cc1 | inactive |
| COc1ccc(OC)c(Nc2nc(-c3ccncc3)nc3ccccc23)c1 | inactive |
| COC(=O)C1=CN(C)C=C(C(=O)OC)C1c1ccccc1Cl | inactive |
| O=c1cc(-c2ccccc2)[nH]n1-c1ccc([N+](=O)[O-])cc1 | 20 µM (active) |
| CCOC(=O)C1CCN(C(=O)Nc2ccc3nc(-c4ccco4)c(-c4ccco4)nc3c2)CC1 | inactive |
| CN1CCCC(OC(=O)c2cc(Cl)cc(Cl)c2)C1 (stereo not given) | inactive |
| COCCCn1c(=N)c(C(=O)NC2CCCCC2)cc2c(=O)n3ccccc3nc21 | inactive |
| O=C(COc1ccc(F)cc1Cl)NC1CCCCCC1 | inactive |
| CCOc1cc(CNC(C)(C)CO)cc(Br)c1OCc1ccc(Cl)cc1Cl | 39.8 µM (active) |
| COc1ccc(C(CCN(Cc2ccc(OC)c(OC)c2)C(=O)CCl)c2ccccc2)cc1 (stereo not given) | 31.6 µM (active) |
| COc1ccc(C2=CC(c3ccccc3Cl)n3nc(-c4ccc(C)cc4)nc3N2)cc1 (stereo not given) | inactive |
| COc1ccc(-c2c(C)c3ccc(O)c(CN4CCN(CCO)CC4)c3oc2=O)cc1OC | inactive |
| Clc1ccc(/C=C/c2ncc3ccccn23)cc1 | inactive |
| CN1CCc2c(sc(NC(=O)c3ccc(S(=O)(=O)N4CCCCCC4)cc3)c2C(N)=O)C1 | inactive |
| CCCn1c(CC)nc([N+](=O)[O-])c1S(=O)(=O)c1ccccc1 | 35.5 µM (active) |
| COc1ccccc1Nc1nc(Cl)c(C=O)s1 | inactive |
| Cc1cc(C)nc(SC2CC(=O)N(c3ccc(C)c(C)c3)C2=O)n1 (stereo not given) | inactive |

| SMILES | Potency |
| --- | --- |
| O=C(CCc1ccc(O)cc1)N/N=C/c1coc2ccccc2c1=O | inactive |
| Cc1nnsc1C(=O)NNc1ccc(Cl)cc1 | inactive |
| CC(=O)/C=C/n1c(=S)oc2ccccc21 | 9.47 µM (active) |
| O=C(NCC1CCN(C(=O)c2ccc([N+](=O)[O-])cc2)CC1)c1ccc([N+](=O)[O-])cc1 | inactive |
| Cc1cc(N=Nc2ccc(C)c(N=Nc3cc(C)c(N)cc3N)c2)c(N)cc1N | 39.8 µM (active) |
| Cc1cccc(C2=NN(c3ccc(Br)cc3)[C@@H](C(=O)N3CCOC3=O)[C@@H]2c2ccc(Cl)cc2)c1 | inactive |
| Cc1cccc(C(=O)NCC(=O)OCC(=O)N2CCc3ccccc32)c1 | inactive |
| COc1ccc(C(CNC(=O)c2ccc(-c3ccccc3Cl)o2)N2CCCC2)cc1 (stereo not given) | 17.8 µM (active) |
| O=C(CCNC(=O)c1ccc([N+](=O)[O-])cc1)Nc1nccs1 | inactive |
| O=C(N/N=C\c1c(O)ccc2ccccc12)c1ccc(S(=O)(=O)N2CCCCC2)cc1 | inactive |
| Nc1c(S(=O)(=O)c2cccs2)c2nc3ccccc3nc2n1/N=C/c1cccc(O)c1 | 39.8 µM (active) |
| O=C(CCNC(=O)Cn1cnc2ccccc2c1=O)NCC1CCCO1 (stereo not given) | inactive |
| CCOc1ccc(NC(=O)C2CCCN(c3nn4c(=O)cc(C)nc4s3)C2)cc1 (stereo not given) | inactive |
| CCC(=O)Nc1cccc(C2=NN(c3ccccc3)C(c3ccc(OC)cc3)C2)c1 (stereo not given) | inactive |
| COc1ccc(CCNC(=O)c2ccc(CSc3ccccc3)o2)cc1 | inactive |
| COc1ccc(NC(=O)c2cc(S(=O)(=O)N3CCCC3)ccc2C)cn1 | inactive |
| Nc1nc(-c2ccccc2)c(N=Nc2ccccc2Cl)s1 | 31.6 µM (active) |
| CCCOc1c(Br)cc(C2C3=C(CCCC3=O)N(C)C3=C2C(=O)CCC3)cc1OC | inactive |
| COCCCn1c(=N)c(C(=O)NC2CCCCC2)cc2c(=O)n3cc(C)ccc3nc21 | inactive |
| Nc1nc(O)c(NC=O)c(Nc2ccc(Cl)cc2)n1 | inactive |

| SMILES | Potency |
| --- | --- |
| CN1C(=O)NC(NS(=O)(=O)c2ccc(N)cc2)(C(F)(F)F)C1=O (stereo not given) | inactive |
| O=C(CCl)/N=c1\sccn1Cc1ccccc1Cl | 31.6 µM (active) |
| O=C(Nc1ccc(NC(=O)C2CC2)nc1)c1cnccn1 | inactive |
| O=C(Cc1csc(Nc2nc(S)nc3ccccc23)n1)N1CCN(c2cccc(C(F)(F)F)c2)CC1 | inactive |
| CC(C)CC1C(=O)N(Cc2cn(CCC3OCCCO3)nn2)CCS(=O)(=O)N1Cc1ccc(-c2ccc(Cl)nc2)cc1 (stereo not given) | 31.6 µM (active) |
| CCc1nnc(NS(=O)(=O)c2ccc(Nc3ccc([N+](=O)[O-])c4nonc34)cc2)s1 | 17.8 µM (active) |
| CC(C)CC(COCc1cccc(Cl)c1)N1CCN(C(=O)c2ccc(C(F)(F)F)cc2)CCC1=O (stereo not given) | 39.8 µM (active) |
| Cc1cccc(OCCn2c(NC(=O)c3ccco3)nc3ccccc32)c1 | 39.8 µM (active) |
| C/C(CCCO)=N/Nc1ccc([N+](=O)[O-])cc1[N+](=O)[O-] | inactive |
| Cc1cccc(C(=O)NCCc2nc3ccccc3n2Cc2ccc(Cl)cc2)c1 | 28.2 µM (active) |
| CCOC(=O)c1cc2c(=O)n3ccccc3nc2n(CC2CCCO2)/c1=N/C(=O)/C=C/c1ccccc1 (stereo not given) | inactive |
| O=C(CSc1nc2ccccc2n1Cc1ccc(Cl)cc1)N/N=C/c1ccc(C(=O)O)cc1 | inactive |
| COc1cccc(Cn2cccc(NC(=O)Nc3ccccc3C)c2=O)c1 | inactive |
| O=C1C(=O)c2c(C(=O)c3ccccc3)coc2-c2ccccc21 | 35.5 µM (active) |
| O=C(Oc1c(-c2ccccc2Cl)oc2ccccc2c1=O)c1ccc(Cl)cc1 | inactive |
| O=C(CSc1nnnn1C1CCCCC1)N1CCN(C(=O)c2ccco2)CC1 | inactive |
| CSc1nn(Cc2ccc(Br)cc2)c(N(C(C)=O)C(C)=O)c1S(=O)(=O)c1ccccc1 | 28.2 µM (active) |
| CCCCCC(=O)Nc1ncc2c(n1)CC(c1cccs1)CC2=O (stereo not given) | inactive |
| O=C(NCc1ccccc1)c1cnc2ccccc2c1O | inactive |
| CNC(=O)/C(C#N)=C/c1ccc(-c2nc3ccccc3s2)o1 | inactive |
